From PubChem BioAssay AID777 (Sanford-Burnham Center for Chemical Genomics, 2007)
Out of some 96,000 compounds screened, about 19,000 (20%) were called active.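 Rule for the calls: active = blocking of liver enzyme CYP2C9 beyond about 50% at 5 µM (limit read from the data); inactive = the rest.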 A selection follows.

molecular target: Cytochrome P450 2C9 (Homo sapiens) (UniProt P11712); test: blockers of cytochrome P450 2C9 activity – biochemical, luminescence, ADME assay, primary screen (AID 777); conditions: CYP2C9 Supersomes, luciferin-H conversion, at 5 µM, active compounds read high
Sequence (P11712 whole entry, looked up): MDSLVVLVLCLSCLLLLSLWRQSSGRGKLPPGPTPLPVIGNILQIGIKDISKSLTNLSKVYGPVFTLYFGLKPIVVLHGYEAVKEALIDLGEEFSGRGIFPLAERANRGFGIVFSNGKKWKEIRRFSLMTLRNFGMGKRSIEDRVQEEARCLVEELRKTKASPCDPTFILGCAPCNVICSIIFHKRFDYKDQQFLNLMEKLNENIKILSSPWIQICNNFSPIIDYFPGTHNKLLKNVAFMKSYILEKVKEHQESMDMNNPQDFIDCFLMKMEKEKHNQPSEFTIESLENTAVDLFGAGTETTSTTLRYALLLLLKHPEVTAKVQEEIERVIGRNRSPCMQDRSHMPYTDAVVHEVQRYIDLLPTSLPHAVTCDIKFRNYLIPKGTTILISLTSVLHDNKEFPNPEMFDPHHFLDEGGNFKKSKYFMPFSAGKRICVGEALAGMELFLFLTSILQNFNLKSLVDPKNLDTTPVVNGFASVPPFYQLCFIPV

inhibition, inactive:
CCCC1NC(=O)NC(C)=C1C(=O)OCC (configuration not stated) 39.8%
CC(C)CNS(=O)(=O)c1ccc(OCC(=O)Nc2ccc3c(c2)OCO3)c(Cl)c1 12.9%
C[N+]1(CCNC(=O)/C=N/O)CCCCC1 5.6%
Cc1c(-c2ccccc2)cn2c1-c1ccc(C)n1CC2 -10.8%
CCCc1nnc(NC(=O)CN2C(=O)c3ccccc3S2(=O)=O)s1 9.5%
COc1ccc(-n2nc3c(c2NC(=O)Cc2cccc(C)c2)CS(=O)C3)cc1 (configuration not stated) -1.9%
O=C(Cc1nn[nH]n1)NCCC1=CCCCC1 -1.8%
CC(=O)c1c(N2CCOCC2)nc(=S)n(Cc2ccccc2)c1C 12.5%
CCCCc1nc2ccccc2c(=O)n1NC(=O)c1c(O)c2cccc3c2n(c1=O)CC3 20.8%
CCCNC(=S)NC1CC2CCCC(C1)N2CC(C)C (configuration not stated) -4.2%
C=C1c2cc(CC)ccc2NC(=O)N1c1ccc(C)cc1 10.6%
COc1ccc(C(C#N)N2N=C(C)CC2(C)C)cc1 (configuration not stated) -2.1%
CCSc1nc(C)nc2c1oc1ccccc12 18.9%
CCCSC(=S)NC1CCS(=O)(=O)C1 (configuration not stated) 19.1%
O=C(CC12CC3CC(CC(C3)C1)C2)Nc1ccc2c(c1)COC2=O -0.2%
Cn1c(=O)[nH]c(=O)c2c1nc(CN(Cc1ccccc1)Cc1ccccc1)n2CCN1CCOCC1 7.6%
CC(=O)Nc1ccc(S(=O)(=O)N2CCN(C3CCCCCCC3)CC2)cc1 40.3%
O=C(O)c1ccc(COCC(F)(F)F)cc1 -1.6%
O=C(Nc1ccccc1F)C1C2C=CC3(O2)C1C(=O)N(c1cccnc1)C3C(=O)NC1CCCCC1 (configuration not stated) -11.1%
CN(C)/C=C/c1c(C#N)c(=O)ncn1Cc1ccccc1 3.3%
Cn1c(=O)c2c(nc(SCCNS(=O)(=O)c3ccccc3)n2C)n(C)c1=O 42.7%
CCCOc1ccc2c3c(c(=O)oc2c1OCCC)CCC3 -0.6%
COc1ccc(C(=O)c2oc3ccc(Br)cc3c2NC(C)=O)cc1 1.7%
Cc1ccc(S(=O)(=O)NCC(=O)N(CC(=O)NC2CCCCC2)Cc2ccco2)cc1 10.4%
Cc1nn(CCOc2ccccc2)c(=O)n1-c1ccccc1F -10%
CCOc1ccccc1NC(=O)C1CCN(S(=O)(=O)c2c(C)nn(C)c2C)CC1 -30.6%
NC(=O)c1ccccc1NC(=O)c1ccccc1F -7.7%
O=C(Nc1cccc(-c2nc3ncccc3o2)c1)c1ccco1 -2.1%
Clc1ccc(CSc2nnc([C@@H]3CCCN3)o2)cc1 31.8%
Cc1cc(C)c2cc(CN(Cc3nnnn3Cc3ccc(F)cc3)C3CCCC3)c(=O)[nH]c2c1 -7.2%
O=C(CCN1C(=O)C2C3C=CC(C3)C2C1=O)Nc1ccccc1F (configuration not stated) -2.2%
N#CCCN1CCN(S(=O)(=O)c2ccc(S(=O)(=O)N3CCCC3)cc2)CC1 16.2%
COc1ccc(OC)c(NC(=O)CCN2CCC(C)CC2)c1 5.1%
Cc1cc(C(=O)O)c(S(C)(=O)=O)s1 -5.1%
CCCC(=O)C1=C(N(C)c2ccccc2)CC(C)(C)C(C(=O)OC)C1=O (configuration not stated) 13.7%
Cc1cc(Nc2ccccc2)nc(N)n1 -6.6%
COc1ccc(S(=O)(=O)NC(CC(=O)NCc2ccccc2OC)c2ccco2)cc1 (configuration not stated) -43.6%
Cc1c(C#N)c2ncn(CC#N)c(=O)c2n1-c1ccccc1 -15.9%
COc1ccccc1Cc1nc(-c2ccc(C)cc2)no1 7.1%
COC(=O)CN(C(=S)Nc1ccc(Cl)cc1)C1CC(=O)N(c2ccc(OC)cc2)C1=O (configuration not stated) 43.6%
Cn1c(=NC(=O)CSCC(=O)N2CCOCC2)sc2ccccc21 -13.1%
CCOC(=O)N1CCN(C(=O)COc2ccc(Cl)cc2C)CC1 -15.4%
CC(C)(C)n1nnnc1C(c1cccs1)N(Cc1cccnc1)CC1CCCO1 (configuration not stated) 19.7%
CC(=O)N1C(=O)C2(Nc3ccccc3N2)c2ccccc21 4.4%
COC(=O)CN(c1nc(C)c(Cl)c(OC)n1)S(=O)(=O)c1ccc(C)cc1 34.3%
O=c1c([N+](=O)[O-])cc(C(F)(F)F)cn1Cc1cccc(Cl)c1 23.9%
COn1c(=O)c(=O)n(OC)c2ccccc21 3.2%
Cc1ccsc1C(=O)OCC(=O)c1cc(C)n(CC2CCCO2)c1C (configuration not stated) -70.9%
Cc1ccc2[nH]c(=O)c(COC(=O)c3ccccn3)cc2c1 8.6%

inhibition, active:
Cc1onc(-c2ccccc2Cl)c1C(=O)OCC(=O)c1ccccc1 65.8%
O=C(CN(c1ccccc1)S(=O)(=O)c1ccc(Cl)cc1)Nc1ccccc1C(=O)N1CCCC1 92.2%
CCCCSc1nc2c(c(=O)n1CC)SC(C)C2 (configuration not stated) 51.2%
CCCNS(=O)(=O)c1ccc(CCC(=O)NCc2cccnc2)cc1 76.8%
Cc1cc(C)c2[nH]c(=O)c(C(c3nnnn3Cc3ccc4c(c3)OCO4)N3CCCC3)cc2c1 (configuration not stated) 86.7%
COc1cc(C2C3C(=O)N(c4ccccc4)C(=O)C3ON2c2ccccc2)ccc1O (configuration not stated) 69.1%
N#CCCN1CCN(S(=O)(=O)c2ccc(S(=O)(=O)NC3CCCCC3)cc2)CC1 58%
COc1ccc(S(=O)(=O)Nc2ccc3c(c2)OCO3)cc1Cl 75.9%
O=C(O)CSc1nccn1-c1cccc(Cl)c1 57.5%
Cc1cc(=O)oc(C)c1C(=O)NCc1ccc(F)cc1 51.6%
Fc1ccc(Cn2nnnc2C(c2cccs2)N2CCCCCC2)cc1 (configuration not stated) 83.4%
Cc1ccc(OC(=O)c2ccccc2C(=O)OCC(F)(F)C(F)F)cc1 84.1%
O=C(Nc1ccccc1-c1nnn(CC(=O)N2CCN(c3ccccc3)CC2)n1)c1cccs1 80.1%
